Reference: the supplement of paper PMC6555819

Assays:
Test in all cases: PBM binding z-score (relative to random genomic background probes); higher = stronger binding; sequences stand for … in GC…GCGATTGACAGCGTAGAATGAAGG
[1] = system: RARb homodimer (NR concentration 270 nM)
Summary of the method: (§1)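 Each nuclear receptor dimer, without ligand, was incubated for 1 h on custom Agilent 4×180K protein-binding microarrays. Binding was detected with antibodies against each partner (one per run), and scanned fluorescence was regression-normalized. The binding z-scores are referenced to random human genomic background probes.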

[2] = system: RARg:RXRa (NR concentration 270 nM, RXRa partner concentration 90 nM)
Summary of the method: as §1

[3] = system: RARg homodimer (NR concentration 270 nM)
Summary of the method: as §1

[4] = system: RXRa DBDmut IVT, anti-RXR (DBD mutation: RXRa K156A/R161A, NR concentration 90 nM)
Summary of the method: as §1

[5] = system: RXRa homodimer (NR concentration 180 nM)
Summary of the method: as §1

[6] = system: THRa:RXRa (NR concentration 90 nM, RXRa partner concentration 90 nM)
Summary of the method: as §1

[7] = system: THRa homodimer (NR concentration 90 nM)
Summary of the method: as §1

[8] = system: VDR homodimer (NR concentration 270 nM)
Summary of the method: as §1

| Sequence | PBM binding z-score [1] | PBM binding z-score [2] | PBM binding z-score [3] | PBM binding z-score [4] | PBM binding z-score [5] | PBM binding z-score [6] | PBM binding z-score [7] | PBM binding z-score [8] |
| --- | --- | --- | --- | --- | --- | --- | --- | --- |
| CTCGAAAGGGCGGTTGAGGTGAGTATACGGATAA | 0.872 | 0.317 | 0.636 | 0.039 | -0.0679 | 4.21 | 1.28 | 0.0137 |
| GGAACGAGGGCAAAGTTGGTAGCATCTGTCGACG | 1.14 | 1.46 | 1.52 | 2.47 | 1.14 | 1.09 | -0.0808 | 1.46 |
| ACAGACAGGTGATGAAGGTAACTCACGCTATCAT | 0.275 | 0.28 | 0.546 | -0.0205 | 0.483 | 0.491 | -0.113 | 0.0793 |
| CCTACCGGGCCATTCAGAGGTCATTGATCATATG | 4.14 | 4.98 | 3.36 | 0.918 | 3.86 | 3.65 | 1.73 | 4.05 |
| CCTACTGGGCCAAAGGTCATTAATTCCAATGCTC | 4.19 | 5.3 | 4.49 | 1.34 | 6.16 | 3.01 | 0.695 | 2.77 |
| TGAATGAGGTTGTAAGATCAGGGAACGTTGCAAA | -0.435 | -0.0347 | 0.0621 | -0.583 | 0.396 | 0.192 | -0.364 | -0.21 |
| TCTGTTAGTTGATTAGGGCAACCGAAACAGCGGA | 0.861 | 0.9 | 0.978 | 0.605 | 0.318 | 0.839 | 0.442 | 0.324 |
| CACGAAAGGTCGGTTGAGGTGAGTATACGGATAA | 2.56 | 2.89 | 3.15 | 0.785 | 2.36 | 5.03 | 1.69 | 0.932 |
| AGCTCTAGGTAACCAAGTTCAGTGAATGCCGAAC | 1.25 | 0.159 | 0.348 | 0.428 | 0.269 | 1.14 | 0.629 | 2.43 |
| ACAGACAGGTGAAGAAGGTAACTCAGGCTATCAT | 0.685 | 0.696 | 0.885 | -0.215 | 0.527 | 1.32 | 0.0297 | -0.131 |
| GCTCGGAGGACAAGATCAGAGCTTTGTCCGTAGA | -0.303 | -0.459 | 0.204 | -0.708 | -0.639 | 0.191 | -0.651 | -0.587 |
| CCGAGTAGGATATGGGGCATTCAGGCAACGGTGA | 0.223 | -0.15 | 0.00405 | -0.637 | 0.133 | 0.16 | 0.0622 | -0.318 |
| AGAACGAGGGGACGCTGAGTTGATAGCAGAGTAG | 0.0721 | 0.0507 | 0.265 | 0.401 | -0.0794 | 0.202 | -0.233 | 1.16 |
| TCTATTAGTTGATTAGGGTAACCGAAACAGCGGA | 0.423 | 0.525 | 0.53 | 1.03 | 0.666 | 1.61 | 0.861 | 0.517 |
| CCTAGTTTGTCAGGAGGTCACACACCGGATATGA | 4.01 | 4.61 | 3.87 | 1.93 | 4.52 | 3.62 | 2.87 | 3.26 |
| CCTACTCGGCCAAAGGTCATTGATTCCAATGCTC | 4.75 | 6.07 | 5.2 | 1.7 | 6.26 | 3.41 | 1.46 | 2.63 |
| GCTCGCAGGCCATTTGGGTCACTCAATGACGGGC | 1.93 | 1.23 | 1.41 | 0.0952 | 0.671 | 1.93 | 0.651 | 0.416 |
| CCGACTGGGGCAGAAAGATTACCATACCATCCGG | -0.533 | -0.183 | 0.217 | -0.916 | 0.0291 | -0.794 | -0.569 | -0.722 |
| CGAACTAGGTCAAAGACAGTGAATCTCCGCACGC | 2.53 | 3.63 | 3.88 | 1.57 | 2.67 | 2.39 | 0.814 | 0.508 |
| CCTGCTAGGTCAATGGTCAGCTATAGCAGCTCGC | 3.2 | 3.54 | 4.59 | 1.75 | 2.21 | 2.26 | 0.61 | 0.24 |
| GCGATTAGTTGAAAGGGCAACCGAATGATTCTCG | 1.82 | 1.14 | 1 | 0.582 | 1.27 | 0.405 | -0.273 | 0.184 |
| AGTATGAGGTTATTAAGATCAGGGAATTGCGGTC | 1.18 | 1.27 | 1.09 | 2.07 | 1.53 | 2.27 | 1.05 | 1.41 |
| TCATATAGGTAATACAGTTGAAAGTCGGCATCTA | 0.353 | 0.792 | 0.493 | 1.96 | 1.26 | 0.327 | 0.576 | 0.467 |
| CAGCCTAGGTCCGGGCCAGTATAGGAGGAACGTT | -0.676 | -0.685 | -0.755 | -1.37 | -0.779 | -0.819 | -1.03 | -0.835 |
| CCAGAGAGGTGAAAGGTAACTCAGTCTGGTACGC | 1.42 | 2.57 | 1.44 | 0.39 | 3.56 | 2.1 | 0.391 | 0.0875 |
| ACTCGGAGGACAAAGGTCAGTGCTACGCCAGTGA | 4.71 | 5.37 | 4.99 | 1.36 | 4.26 | 3.38 | 0.657 | 1.11 |
| TCTACTTGGTCAAAGGTCACACACTCGAAATGCG | 5.11 | 7.2 | 6.3 | 2.19 | 8.15 | 4.24 | 2.7 | 2.68 |
| CCTATTAGTTCACCATAAGGGCAACCGAAGCTCG | 3.48 | 4.31 | 2.61 | 2.82 | 1.69 | 3.37 | 1.73 | 2.41 |
